Measured values published in PubChem BioAssay (NCI).
This is part of a sample that, as a whole, favours compounds with a hit. Of some 83,000 tested, about 20% had one in any assay.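 Single-concentration screen, 48 h exposure, 96-well plates. Endpoint: percent growth. Below 10 = active.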 The source made the active and inactive calls.

Assays:
Test in all cases: NCI-60 one-dose screen, 48 h (100 = growth as untreated, 0 = no growth, -100 = all killed)
Details in all cases: 10 µM unless noted
[1] = tested on: RPMI-8226 leukemia
[2] = tested on: OVCAR-8 ovarian
[3] = tested on: OVCAR-5 ovarian
[4] = tested on: OVCAR-4 ovarian
[5] = tested on: SK-OV-3 ovarian
[6] = tested on: IGROV1 ovarian
[7] = tested on: OVCAR-3 ovarian
[8] = tested on: HS 578T breast
[9] = tested on: NCI/ADR-RES ovarian
[10] = tested on: T-47D breast

Measured: growth

Cc1nnc(Nc2ccc(NC(=O)Nc3ccc(Cl)cc3)cc2)c2ccccc12
inactive: [2] 31.4% | [3] 72.8% | [4] 42.6% | [5] 66.4% | [6] 62% | [7] 44.4% | [9] 45.1%
active: [1] -11.9% | [8] 3.43% | [10] 8.43%

OCc1nnn(-c2ccccc2)c1CO
inactive: [1] 101% | [2] 109% | [3] 112% | [4] 99.2% | [5] 129% | [6] 108% | [7] 117% | [8] 117% | [9] 115% | [10] 114%

COc1ccc(Nc2ccnc(NCCCNc3ccnc4cc(Cl)ccc34)n2)cc1
inactive: [4] 11.8% | [6] 21.7% | [9] 35.4%
active: [1] -60.5% | [2] 5.52% | [3] -19.9% | [5] -5.22% | [7] -84.5% | [8] -52.2% | [10] -51.8%

COc1ncc(-c2ccc3nccc(C#CCN4CCN(S(C)(=O)=O)CC4)c3c2)cc1NS(=O)(=O)c1ccc(F)cc1F
active: [1] -30.1% | [2] 7.2% | [4] 8.24% | [5] -11.1% | [6] -35.9% | [7] -20.7% | [8] -13.9% | [9] 6.28% | [10] 3.5%
inactive: [3] 11.3%

CN(C)c1cccc2c(S(=O)(=O)N[C@H]3CC[C@H]4[C@@H]5CCc6cc(O)ccc6[C@H]5CC[C@]34C)cccc12
active: [1] 7.82%
inactive: [2] 45.8% | [3] 78.1% | [4] 50.6% | [5] 33.3% | [6] 33.1% | [7] 19.7% | [8] 56.5% | [9] 12.3% | [10] 21.5%

CCCCCCCCCCSc1ncnc2nc[nH]c12
inactive: [1] 51.4% | [2] 67.5% | [3] 101% | [4] 61.3% | [5] 85% | [6] 75.1% | [7] 71.1% | [8] 91.4% | [9] 54.5% | [10] 47.9%

O[C@@H]1Cc2ccc3ccccc3c2N[C@H](c2ccoc2)C1
inactive: [1] 103% | [2] 101% | [3] 100% | [4] 99.1% | [5] 102% | [6] 109% | [7] 115% | [8] 104% | [9] 103% | [10] 93.8%

COc1ccc(-c2oc3cc(O)c(OC)c(O)c3c(=O)c2OC)cc1O
inactive: [1] 12.3% | [2] 25.3% | [3] 57% | [4] 65.6% | [5] 24.5% | [6] 12.2% | [10] 53.1%
active: [7] -40.1% | [8] -27.4% | [9] -4.16%

O=C(Nc1nc(-c2ccc(Cl)cc2)cs1)c1cc(O)c(O)c(O)c1
inactive: [1] 17.1% | [2] 15.5% | [3] 62.6% | [4] 27.8% | [5] 43.4% | [6] 15.7% | [7] 40.1% | [8] 61.9% | [9] 13.6% | [10] 25.4%

COC(=O)CC1=C(C)/C(=C/c2[nH]c(-c3ccc[nH]3)cc2OC)N=C1C
inactive: [3] 18.7% | [4] 10.5% | [5] 20.2% | [6] 11.3%
active: [1] -55.3% | [2] 6.58% | [7] -17.7% | [8] -14.9% | [9] 5.14% | [10] 0.172%

C=C(C[C@@](O)(C(=O)Oc1ccccc1)C(=O)C1CCCCC1)c1ccccc1
inactive: [1] 92% | [2] 101% | [3] 103% | [4] 97.8% | [5] 105% | [6] 110% | [7] 106% | [8] 106% | [9] 101% | [10] 96.2%

CC(=O)O[C@H]1C(=O)[C@@]2(C)C([C@H](OC(=O)c3ccccc3)[C@]3(O)C[C@H](OC(=O)[C@H](O)[C@@H](NC(=O)c4ccccc4)c4ccccc4)C(C)=C1C3(C)C)[C@]1(OC(C)=O)CO[C@@H]1C[C@@H]2O (stereo not given in full)
inactive: [2] 26.6% | [3] 27.2% | [4] 46.5% | [5] 18.1% | [6] 42% | [8] 14.9% | [9] 43.9% | [10] 47.3%
active: [1] 3.77% | [7] -9.4%

COc1ccc(C2CC(c3ccc(OC)c(OC)c3)=NN2C(=O)c2cc(OC)c(OC)c(OC)c2)c(OC)c1 (stereo not given)
inactive: [1] 92.4% | [2] 91.2% | [3] 93% | [4] 74.7% | [5] 65.6% | [6] 61.6% | [7] 52.9% | [8] 49.6% | [9] 53.2% | [10] 82%

O=C1CC(=O)N(c2ccccc2)O1
inactive: [1] 105% | [2] 103% | [3] 92.9% | [4] 110% | [5] 98.4% | [6] 99% | [7] 118% | [8] 110% | [9] 101% | [10] 97.5%

C/C(=N/N=C(N)N)c1ccc(Cl)cc1
inactive: [1] 89.8% | [2] 110% | [3] 87.8% | [4] 92.9% | [5] 89.5% | [6] 14.6% | [7] 110% | [8] 272% | [9] 86.5% | [10] 79.3%

Cc1ccc2c(c1)O/C(=C\c1ccc([N+](=O)[O-])o1)C2=O
inactive: [3] 71.6% | [5] 91.1% | [8] 106% | [9] 78.5% | [10] 41.4%
active: [1] -34.4% | [2] -4.7% | [4] 5.62% | [6] -17.3% | [7] -15%

Cn1c(=O)c2nc(SCc3ccccc3)n(C)c2n(C)c1=O
inactive: [1] 117% | [2] 106% | [3] 97.6% | [4] 118% | [5] 99.2% | [6] 139% | [7] 117% | [8] 104% | [9] 112% | [10] 98.4%

NCCCc1nnc(CCC(=O)c2nc3ccccc3[nH]2)o1
inactive: [1] 101% | [2] 110% | [3] 104% | [4] 104% | [5] 106% | [6] 104% | [7] 119% | [8] 112% | [9] 97.9% | [10] 97.7%

CC(C)c1ccc(C(=O)Nc2sc3c(CN(C)C)c(O)ccc3c2C(N)=O)cc1
inactive: [2] 51.5% | [3] 59.4% | [4] 48.5% | [5] 70.6% | [6] 27.3% | [7] 62.7% | [8] 69.1% | [9] 51.6% | [10] 54.2%
active: [1] -31.8%

CCCCCCCCSc1ncnc2c1ncn2CO
inactive: [1] 60.7% | [2] 90.4% | [3] 103% | [4] 60.3% | [5] 83.1% | [6] 93.3% | [7] 78.2% | [8] 95.6% | [9] 86.8% | [10] 62%

CN(CC(=O)N(Cc1ccc(C2CCCCC2)cc1)c1ccc(C(=O)O)cc1)S(=O)(=O)c1c(F)c(F)c(F)c(F)c1F
active: [2] 6.02% | [6] -24.8% | [7] -83.1% | [10] -6.87%
inactive: [1] 11.3% | [3] 116% | [4] 83.8% | [5] 106% | [8] 18.5% | [9] 87.7%

c1coc([C@@H]2C[C@@H]3Cc4ccc5ccccc5c4N2O3)c1
inactive: [1] 97.3% | [2] 99.4% | [3] 90.8% | [4] 92.4% | [5] 103% | [6] 113% | [7] 114% | [8] 110% | [9] 99.8% | [10] 104%

O=C(Nc1cccc(C(F)(F)F)c1)Nc1ccc(OCc2nnc(-c3ccc(Cl)cc3)o2)c(F)c1
inactive: [1] 41.3% | [2] 58.2% | [3] 75.9% | [4] 75% | [5] 79.5% | [6] 90% | [7] 85.8% | [8] 91.7% | [9] 73.1% | [10] 61.6%

COc1ccc(Nc2nccc(N3CCN(c4c5ccc(Cl)cc5nc5ccc(OC)cc45)CC3)n2)cc1
inactive: [1] 29.5% | [2] 73.2% | [3] 97.1% | [4] 46.6% | [5] 107% | [6] 75.7% | [7] 67.5% | [8] 80.3% | [9] 75.9% | [10] 48.7%

CC(C)(C)c1ccc(S(=O)(=O)O)s1
inactive: [1] 95.9% | [2] 108% | [3] 96.3% | [4] 96.6% | [5] 101% | [7] 115% | [8] 88.8% | [9] 106% | [10] 97.9%
active: [6] -12.6%

CCN1CCN(c2cc(-c3cn[nH]c3-c3cc(C)cc(OC)c3)nc(-c3cccnc3)n2)CC1
inactive: [1] 86.2% | [2] 79.6% | [3] 124% | [4] 94% | [5] 116% | [6] 84.4% | [7] 67.6% | [8] 68.8% | [9] 91.5% | [10] 83.1%

O=[N+]([O-])c1cnc(Sc2ccncn2)c([N+](=O)[O-])c1
active: [10] -31.7%
inactive: [1] 67.4% | [2] 97.3% | [3] 102% | [4] 97.8% | [5] 97.2% | [6] 117% | [7] 55.1% | [8] 97.8% | [9] 107%

COc1cccc(-c2nnc(N)o2)c1
inactive: [1] 109% | [2] 98.7% | [3] 105% | [4] 97.9% | [5] 115% | [6] 102% | [7] 90.4% | [8] 101% | [9] 102% | [10] 97.7%
